Results reported in PubChem BioAssay AID1159580 (chemical genetic matrix, 2015).
The campaign covered roughly 5,500 compounds. About 2,000 (36%) were called active. Inconclusive results (about 18%) are left out. Rule as the data show it: active = normalized growth mostly below about 0.91 (no sharp cut-off); inconclusive = no clear call, values can overlap the other calls; inactive = mostly above about 0.92. The list shows a part of the results.

Assay: chemical genetic growth profiling, strain panel (AID 1159580);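 also: tested at 20 µM; growth read once vehicle control cultures reached saturation at 30 °C; 1 = growth at the plate median or of vehicle wells; lower values mean less growth of the strain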
Conditions: S. cerevisiae deletion strains, growth OD
[1] = locus YHR030C, strain SLT2, stronger effect = lower value
[2] = locus YJL187C, strain SWE1, stronger effect = lower value

Measured: normalized growth

O=C(NC(=O)c1ccccc1Cl)Nc1ccc(OC(F)(F)F)cc1
inactive: locus YAL021C, strain ccr4, stronger effect = lower value 1.05 | locus YAL026C, strain drs2, stronger effect = lower value 1.02 | locus YAL030W, strain snc1, stronger effect = lower value 1.03 | locus YBL061C, strain skt5, stronger effect = lower value 1.02 | locus YBR009C, strain hhf1, stronger effect = lower value 0.999 | locus YBR023C, strain chs3, stronger effect = lower value 1.04 | locus YBR171W, strain sec66, stronger effect = lower value 1.05 | locus YBR231C, strain swc5, stronger effect = lower value 1.06 | locus YBR279W, strain paf1, stronger effect = lower value 1.01 | locus YCL011C, strain gbp2, stronger effect = lower value 1.04 | locus YCL016C, strain dcc1, stronger effect = lower value 1.04 | locus YCL061C, strain MRC1, stronger effect = lower value 1.04 | locus YCL069W, strain vba3, stronger effect = lower value 1.04 | locus YCR088W, strain abp1, stronger effect = lower value 1.03 | locus YDL005C, strain med2, stronger effect = lower value 1.05 | locus YDL040C, strain nat1, stronger effect = lower value 1.03 | locus YDR001C, strain nth1, stronger effect = lower value 1.02 | locus YDR069C, strain doa4, stronger effect = lower value 1.06 | locus YDR137W, strain rgp1, stronger effect = lower value 1.06 | locus YDR159W, strain sac3, stronger effect = lower value 1.04 | locus YDR195W, strain ref2 1.11 | locus YDR297W, strain sur2, stronger effect = lower value 1.03 | locus YDR334W, strain swr1, stronger effect = lower value 1.04 | locus YDR335W, strain msn5, stronger effect = lower value 1.04 | locus YDR392W, strain spt3, stronger effect = lower value 1.01 | locus YEL003W, strain gim4, stronger effect = lower value 1.03 | locus YEL037C, strain rad23, stronger effect = lower value 1.03 | locus YEL061C, strain CIN8 (second series), stronger effect = lower value 1.03 | locus YER015W, strain faa2, stronger effect = lower value 1.02 | locus YER016W, strain bim1, stronger effect = lower value 1.03 | locus YER111C, strain swi4, stronger effect = lower value 1.04 | locus YER155C, strain BEM2 (second series), stronger effect = lower value 1.07 | locus YFR010W, strain ubp6, stronger effect = lower value 1.03 | locus YGL167C, strain pmr1, stronger effect = lower value 1.03 | locus YGL173C, strain kem1, stronger effect = lower value 1.05 | locus YGL227W, strain vid30, stronger effect = lower value 1.03 | locus YGL240W, strain doc1, stronger effect = lower value 1.04 | locus YGL253W, strain hxk2, stronger effect = lower value 1.03 | locus YHR013C, strain ard1, stronger effect = lower value 1.09 | locus YHR027C, strain rpn1, stronger effect = lower value 1.04 | [1] 1.07 | locus YHR079C, strain IRE1, stronger effect = lower value 1.07 | locus YHR142W, strain chs7, stronger effect = lower value 1.01 | locus YJL092W, strain hpr5, stronger effect = lower value 1.03 | locus YJL095W, strain BCK1 (second series), stronger effect = lower value 1.02 | locus YJL095W, strain BCK1, stronger effect = lower value 1.06 | locus YJL115W, strain asf1, stronger effect = lower value 1.03 | locus YJL129C, strain trk1, stronger effect = lower value 1.08 | locus YJL154C, strain vps35, stronger effect = lower value 1.04 | locus YJL164C, strain tpk1, stronger effect = lower value 1.02 | locus YJL166W, strain qcr8, stronger effect = lower value 1.05 | [2] 1.03 | locus YJR066W, strain TOR1, stronger effect = lower value 0.971 | locus YKL160W, strain elf1, stronger effect = lower value 1.05 | locus YKR026C, strain gcn3, stronger effect = lower value 1.04 | locus YKR091W, strain srl3, stronger effect = lower value 1.03 | locus YLL001W, strain dnm1, stronger effect = lower value 1.06 | locus YLL026W, stronger effect = lower value 1.02 | locus YLL041C, strain sdh2, stronger effect = lower value 1.03 | locus YLR027C, strain aat2, stronger effect = lower value 1.04 | locus YLR113W, strain HOG1, stronger effect = lower value 1.07 | locus YLR221C, strain rsa3, stronger effect = lower value 1.05 | locus YLR258W, strain gsy2, stronger effect = lower value 1.02 | locus YLR262C, strain YPT6 (second series), stronger effect = lower value 1.06 | locus YLR320W, strain mms22, stronger effect = lower value 1.06 | locus YLR342W, strain FKS1, stronger effect = lower value 1.04 | locus YLR357W, strain rsc2, stronger effect = lower value 1.07 | locus YLR370C, strain arc18, stronger effect = lower value 1.04 | locus YLR384C, strain iki3, stronger effect = lower value 1.03 | locus YML120C, strain ndi1, stronger effect = lower value 1.03 | locus YMR058W, strain fet3, stronger effect = lower value 1.03 | locus YMR125W, strain sto1, stronger effect = lower value 1.06 | locus YMR129W, stronger effect = lower value 1.03 | locus YMR205C, strain PFK2, stronger effect = lower value 1.07 | locus YMR231W, strain pep5, stronger effect = lower value 1.03 | locus YNL071W, strain lat1, stronger effect = lower value 1.05 | locus YNL183C, strain NPR1, stronger effect = lower value 0.985 | locus YNL209W, strain ssb2, stronger effect = lower value 1.03 | locus YNL248C, strain rpa49, stronger effect = lower value 1.07 | locus YNL322C, strain KRE1 (second series), stronger effect = lower value 1.05 | locus YNR049C, strain mso1, stronger effect = lower value 1.03 | locus YOR001W, strain rrp6, stronger effect = lower value 1.01 | locus YOR070C, strain gyp1, stronger effect = lower value 1.05 | locus YOR080W, strain dia2, stronger effect = lower value 1.05 | locus YOR083W, strain WHI5, stronger effect = lower value 1.05 | locus YOR106W, strain vam3, stronger effect = lower value 1.07 | locus YOR231W, strain MKK1, stronger effect = lower value 1.07 | locus YOR265W, strain rbl2, stronger effect = lower value 1.03 | locus YOR270C, strain vph1, stronger effect = lower value 1.1 | locus YOR290C, strain snf2, stronger effect = lower value 1.07 | locus YPL051W, strain arl3, stronger effect = lower value 1.07 | locus YPL078C, strain atp4, stronger effect = lower value 1.06 | locus YPL106C, strain sse1, stronger effect = lower value 1.02 | locus YPL240C, strain hsp82, stronger effect = lower value 1.01 | locus YPL256C, strain CLN2, stronger effect = lower value 1.11

CCOC(=O)CNc1ccc(F)cc1
inactive: locus YAL013W, strain DEP1, stronger effect = lower value 0.995 | locus YBR229C, strain ROT2, stronger effect = lower value 0.989 | locus YDL101C, strain DUN1, stronger effect = lower value 1.02 | locus YDL134C, strain PPH21, stronger effect = lower value 0.977 | locus YDR150W, strain NUM1, stronger effect = lower value 1.02 | locus YEL061C, strain CIN8, stronger effect = lower value 1.01 | locus YGR078C, strain PAC10, stronger effect = lower value 0.991 | [1] 0.989 | locus YHR087W, strain rtc3, stronger effect = lower value 1.01 | [2] 1 | locus YJR043C, strain POL32, stronger effect = lower value 0.988 | locus YJR075W, strain HOC1, stronger effect = lower value 0.99 | locus YLR039C, strain RIC1, stronger effect = lower value 0.953 | locus YLR058C, strain SHM2 (second series), stronger effect = lower value 0.983 | locus YLR085C, strain ARP6, stronger effect = lower value 0.986 | locus YLR262C, strain YPT6, stronger effect = lower value 0.975 | locus YML094W, strain GIM5, stronger effect = lower value 1.04 | locus YMR219W, strain ESC1, stronger effect = lower value 0.997 | locus YMR263W, strain SAP30, stronger effect = lower value 0.983 | locus YNL128W, strain TEP1, stronger effect = lower value 0.98 | locus YNL153C, strain GIM3, stronger effect = lower value 1.01 | locus YNL298W, strain CLA4 (second series), stronger effect = lower value 0.974 | locus YNL322C, strain KRE1, stronger effect = lower value 0.999 | locus YNR030W, strain Alg12, stronger effect = lower value 1.03 | locus YPL055C, strain LGE1, stronger effect = lower value 1.02 | locus YPL241C, strain CIN2, stronger effect = lower value 0.977 | locus YPR135W, strain CTF4, stronger effect = lower value 0.965
